In the library only some 21% were active in any assay of this set; here they are far more common.
IL-1B inflam inh – inflammasome signaling inhibition, IL-1 beta readout | THP-1 LPS/ATP IL-1B secretion, AlphaLISA, 16 h; active compounds read low | activity change, % at 57.5 µM | 4.7% of 360,000 active; in the data active = activity change below about -50%; inconclusive = mostly about -30% to -49%; also: % is scaled to controls: 0 for no effect and ±100 for the full control effect
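Secreted IL-1B measured by AlphaLISA bead assay after 16 h compound exposure of THP-1 cells; compounds (final up to 57.5 uM) added 1 h before LPS (250 ng/mL) and ATP (1.25 mM) stimulation; lower signal means less secretion.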
TDP1 cell CPT – growth inhibition of DT40 Tdp1-/-;hTDP1 cells with camptothecin (screen for TDP1 inhibitors); Potency, µM (titrated, usually from 46.2 µM), inactives show top-dose activity change, negative = growth inhibition, usual class: inhibitors; chicken DT40 Tdp1-/-;hTDP1 cells + 20 nM CPT, ATP luminescence, 48 h; AID 686979; 12% of 420,000 active; also: potency is read from the fitted curve at half-maximal effect; % is scaled to controls: 0 for no effect and ±100 for the full control effect; nearly all actives have a fitted effect of over 55% in size
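Chicken DT40 Tdp1-/- cells stably complemented with human TDP1 were seeded at 400 cells/well in medium containing 20 nM camptothecin, exposed to pin-transferred compounds, and grown at 37 °C for at least 48 hr. Viability was read as ATP luminescence.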
DRD3 antagonist – D3 dopamine receptor (human) antagonism; P35462; D3R cells, DiscoveRx beta-arrestin luminescence, antagonist mode; active compounds read low; max response, negative = inhibition, %; 2.5% of 360,000 active; AID 652054; in the data active = max response below about -50%; inconclusive = no clear call, values can overlap the other calls; also: % is scaled to controls: 0 for no effect and ±100 for the full control effect
Target sequence (P35462 whole entry, looked up): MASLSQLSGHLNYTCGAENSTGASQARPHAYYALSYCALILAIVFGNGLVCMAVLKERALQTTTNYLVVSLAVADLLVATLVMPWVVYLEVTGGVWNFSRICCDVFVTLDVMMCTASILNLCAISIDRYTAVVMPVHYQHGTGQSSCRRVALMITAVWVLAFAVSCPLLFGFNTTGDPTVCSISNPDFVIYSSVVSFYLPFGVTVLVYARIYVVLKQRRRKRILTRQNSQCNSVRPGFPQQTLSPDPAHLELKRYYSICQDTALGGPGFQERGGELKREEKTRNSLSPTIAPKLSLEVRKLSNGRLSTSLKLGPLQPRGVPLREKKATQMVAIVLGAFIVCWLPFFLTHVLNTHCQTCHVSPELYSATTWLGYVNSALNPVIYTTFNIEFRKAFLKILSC
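Cells expressing the human receptor were seeded at 1500 cells/well, incubated overnight at 37 degrees C in 5% CO2, then exposed to library compounds with dopamine controls for 90 minutes at 37 degrees C before luminescent detection.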
ClpP mod – qHTS Assay for Activators of ClpP. AID 651965, 2013. 1.9% of 340,000 active. Potency, µM (doses to about 57.5 µM), without a hit: at the top dose activity change, negative = active. purified B. subtilis ClpP, FRET peptide cleavage, 20 min; active = well fitted falling curve with a large enough effect; inconclusive = small, poorly fitted or top-dose-only effect; inactive = no such curve, though single readings can be large or run the other way; also: potency is read from the fitted curve at half-maximal effect; the source files actives as falling curves though it sought activators and does not explain the sign; nearly all actives have a fitted effect of over 65% in size
Target sequence (P80244 whole entry, looked up): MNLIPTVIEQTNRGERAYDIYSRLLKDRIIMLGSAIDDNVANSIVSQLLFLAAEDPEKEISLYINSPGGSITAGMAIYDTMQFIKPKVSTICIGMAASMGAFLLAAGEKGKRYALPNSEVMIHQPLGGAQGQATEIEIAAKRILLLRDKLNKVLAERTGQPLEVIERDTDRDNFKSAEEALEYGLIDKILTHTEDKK
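Buffer: 100 mM Tris/HCl pH8, 100 mM KCl, 0.05% low protease BSA, 2.5% glycerol, 0.01% Tween-20. ClpP 10 microg/mL final; 20 min RT; delta FRET normalized to ADEP and DMSO controls.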
TDP1 cell noCPT – qHTS for Inhibitors of human tyrosyl-DNA phosphodiesterase 1 (TDP1): qHTS in cells in absence of CPT | 15% of 420,000 active | Potency, µM (series often up to 46.2 µM), without a hit: top-dose activity change, negative = growth inhibition, usual class: inhibitors | AID 686978, 2013 | DT40 Tdp1-/- hTDP1 cells, no CPT, ATP luminescence, 48 h; also: potency is read from the fitted curve at half-maximal effect; % is scaled to controls: 0 for no effect and ±100 for the full control effect; nearly all actives have a fitted effect of over 55% in size
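Growth kinetics read by CellTiter-Glo luminescence after ≥48 hr at 37 °C. Cells: DT40 Tdp1-/- stably carrying human TDP1, 400 per well, compound exposure in the absence of CPT (DMSO vehicle).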
D3 ag – agonists of human D3 dopamine receptor | D3R DiscoveRx beta-arrestin cells, luminescence, 90 min | max activation, % | 0.58% of 410,000 active; in the data active = max activation above about 30%; also: 0% is about no effect
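Agonist mode: compounds and dopamine controls were applied to plated cells for 90 min at 37 degrees C after an overnight attachment at 1500 cells/well. Luminescent read-out followed 30 - 60 minutes at room temperature with DiscoveRx detection reagent.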
The depositor's hits bear a star; ? = inconclusive; / = not tested or not shown; [ ] = dose if it differs, or a comment. Unless noted, calls follow the shape of the dose curve; as a rule, active = well fitted inhibition curve with a large enough effect; inconclusive = small, poorly fitted or top-dose-only effect; inactive = flat fitted curve, though single readings scatter.

SMILES	IL-1B inflam inh	TDP1 cell CPT	DRD3 antagonist	ClpP mod	TDP1 cell noCPT	D3 ag
O=C(Nc1nccs1)c1ccc(-c2ccc(F)c(Cl)c2)o1	-18.4	?	12.1	-18.6%	?	-1.8
CCOc1ccc(NCc2cccn2-c2nnc(N3CCC(C(=O)NCCc4ccc(OCC)c(OCC)c4)CC3)s2)cc1	/	14.6µM*	/	-0.8%	8.2µM*	3.5
c1ccc(N2[C@@H]3c4ccccc4C[C@H]2c2ccccc23)cc1	34.3	19.7%	3.8	0.0%	-21.1%	2.5
O=S(=O)(NCc1ccc(Cl)cc1)c1ccc(-c2cnc(C3CC3)o2)cc1	/	?	/	4.3%	?	-7.2
Cc1ccc(C(=O)NCC(C)NC(=O)c2ccc(C)c(C)c2)cc1C (configuration not stated)	-26.4	?	-10.5	/	25.9µM*	-4.1
Cc1ccc(C2N3CC4(C)CN2CC(c2ccccc2)(C3)C4=O)cc1 (configuration not stated)	/	?	/	-0.1%	?	0.6
O=C(CSc1ccc(-c2ccc(-n3cccn3)cc2)nn1)Nc1ccccc1F	-3.9	-19.9%	0.0	15.8µM*	-15.3%	6.8
O=C(Nc1ccsc1C(=O)O)c1ccccc1Cl	35.5	4.9%	-4.0	/	-1.5%	-5.3
CC(=O)c1cccc(NC(=O)CSc2nc(=O)n(Cc3ccco3)c3c2CCC3)c1	/	-23.1%	/	1.0%	?	14.5
CCCCN(CCCNC(=O)c1ccc2c(c1)NC(=O)CN2C)c1ccccc1	-103.1*	?	-0.3	1.0%	?	2.2
COc1ccc(NC(=O)CN(C)CC(=O)Nc2ccc3c(c2)CCC3)cc1	-9.4	-21.9%	2.6	/	-17.6%	-0.5
CN(Cc1ccccc1F)C(=O)c1ccc2c(=O)n3c(nc2c1)CCC3	-2.4	-4.7%	-18.2	-8.4%	-27.9%	-5.3
Cc1cccc(C)c1OCC(O)CN1CCN(c2ccccc2)CC1 (configuration not stated)	32.8	?	-15.1	1.6%	?	63.4*
CCOC(=O)c1sc(NC(=O)c2cc3nc(-c4ccc(Br)cc4)cc(C(F)(F)F)n3n2)c(C(=O)OCC)c1C	/	?	/	-0.6%	23.1µM*	-19.8
CCN(CC)C(=S)SCC(=O)c1ccc(F)cc1	9.0	2.91µM*	5.3	-0.6%	4.11µM*	-5.3
COc1ccc(CN2CCCC(c3nc(-c4ccncc4)ncc3-c3ccccc3)C2)c(OC)c1OC (configuration not stated)	/	6.2%[9.04 µM]	/	/	-12.7%	/
C=CCN(CC=C)S(=O)(=O)c1ccc(NC(=S)NC(=O)c2ccco2)cc1	-21.1	?	22.9	1.1%	18.4µM*	3.6
c1ccc2ncc(-n3ccnc3)cc2c1	-7.8	3.6%	0.0	-0.8%	-19.7%	2.8
CC(C)(C(=O)N1CCC1(C)C(=O)NC1Cc2ccccc2C1)c1ccccc1 (configuration not stated)	36.8	16.4µM*	?	0.7%	20.6µM*	-7.1
O=C(Nc1ccc(OC(F)(F)F)cc1)C1CCCCN1S(=O)(=O)c1ccccc1 (configuration not stated)	?	?	-4.9	0.7%	14.6µM*	5.4
O=S(=O)(NCC1(N2CCOCC2)CCCCC1)c1ccc(F)c(F)c1F	1.7	10.3µM*	7.8	-0.4%	?	-1.4
CCC(C)N(C(=O)CSc1nnc(-c2cccs2)n1C1CC1)C1CCS(=O)(=O)C1 (configuration not stated)	11.0	5.5%	14.8	-27.0%	3.2%	-3.4
CCN(CC)S(=O)(=O)c1ccc2oc(C(=O)Nc3ccc(OC)cc3OC)c(C)c2c1	6.4	18.4µM*	22.5	630.9%	11.6µM*	2.7
CCOc1ccccc1NC(=O)Cn1c(=O)n(CCC(C)C)c(=O)c2cccnc21	/	-8.9%	/	-0.5%	-14.1%	3.2
Nc1c(CNCc2nnn(Cc3ccccc3)c2N)nnn1Cc1ccccc1	-7.6	?	16.9	-1.4%	?	-3.0
SMILES	IL-1B inflam inh	TDP1 cell CPT	DRD3 antagonist	ClpP mod	TDP1 cell noCPT	D3 ag
O=C(Nc1ccc(Cl)cc1F)c1cc(S(=O)(=O)NCc2ccc3c(c2)OCO3)ccc1F	/	?	/	4.5%	-7.7%	-4.9
Cn1c(C2CCC2)nc2cc(C(=O)N3CCOc4ccccc4C3)cc(NC(=O)C3CCCO3)c21 (configuration not stated)	/	24.3%[9.04 µM]	/	/	-6.9%	/
Cc1nn(Cc2ccc(C(=O)N3CCN(C(=O)c4ccco4)CC3)o2)c(C)c1[N+](=O)[O-]	-1.4	-10.9%	7.5	-0.8%	-2.7%	2.7
Cc1ccc(NC(=S)N/N=C/c2cccn2Cc2ccccc2F)cc1	9.2	4.61µM*	-53.4*	/	3.66µM*	8.0
N#Cc1ccc(OCC(O)CN2CCN(C(c3ccccc3)c3ccccc3)CC2)cc1 (configuration not stated)	-19.8	?	-54.1*	/	18.4µM*	-24.2
CC(C)(C)OC(=O)N/N=C\c1ccc([N+](=O)[O-])s1	-18.7	-1.3%	-12.0	/	?	-7.1
O=C1CC2(CCN(C(=O)C3CC(=O)N(c4ccccc4)C3)CC2)Oc2ccccc21 (configuration not stated)	6.4	?	-11.3	31.6µM*	?	-14.6
COc1ccc(-c2cc(C(F)(F)F)n3nc(C(=O)Nc4sc5c(c4C(=O)OC(C)C)CCC(C)C5)cc3n2)cc1 (configuration not stated)	/	13.4%	/	-5.7%	1.5%	4.4
S=c1[nH]nc(Cc2ccc(Br)cc2)n1/N=C/c1ccc(Cl)cc1	-62.6*	?	?	-0.4%	?	-29.4
COc1cc(=O)n2c(c1C(=O)N(C)Cc1nccs1)CCN(Cc1ccc(F)c(F)c1)CC2	/	?	/	/	-27.2%	/
C=C(C)c1cccc(C(C)(C)NC(=O)N2CCN(C(=O)OCC)CC2)c1	8.6	-11.4%	0.0	0.4%	-11.3%	4.5
CC(=O)c1cnc2c(-c3ccccc3)c(-c3ccccc3)nn2c1C	38.6	-2.4%	-6.6	-1.1%	-5.6%	3.4
COc1ccc(CC(NC(C)=O)C(=O)NC2CCN(C(=O)Nc3ccccc3C)CC2)cc1OC (configuration not stated)	15.6	-8.9%	12.0	0.1%	22.0%	3.4
COc1cc(Cl)c(C)cc1NC(=O)c1cnc(N2CCOCC2)c2ccccc12	/	10.3µM*	/	-7.8%	9.2µM*	11.7
Cc1ccc(S(=O)(=O)N(C)C)cc1NC(=O)COC(=O)c1cccs1	-12.7	-17.5%	9.9	2.2%	2.5%	0.6
O=C(NCCNC(=O)c1cc(OCC(F)(F)F)ccc1OCC(F)(F)F)Nc1ccc(OC(F)(F)F)cc1	65.2	?	-6.1	0.1%	23.1µM*	1.4

Compound activity (PubChem BioAssay)
